The values below come from PubChem BioAssay (NCI).

The nature of experiment [1]: NCI Yeast Anticancer Drug Screen. Data for the rad50 strain (AID 155).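 Note: 0% = growth of vehicle-only cultures of the same strain.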 The note with it: S. cerevisiae rad50 strain growth inhibition; at 50.0 µM; hits give high values. In short, it runs like this:
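Growth of the mutant yeast was measured after compound exposure and referenced to vehicle-treated cultures.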

Experiment [2] is described as follows: NCI Yeast Anticancer Drug Screen. Data for the mec2-1 strain (AID 157). The note with it: S. cerevisiae mec2-1 strain, at 50.0 µM, hits give high values. In short, it runs like this: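 Each compound was tested on mec2-1 yeast, a strain altered in DNA damage repair or cell cycle control. Growth inhibition is reported relative to vehicle.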
Experiment [3] can be described thus: NCI Yeast Anticancer Drug Screen. Data for the sgs1 mgt1 strain (AID 161).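 Note: 0% = growth of cultures given vehicle only.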 The note with it: S. cerevisiae sgs1 mgt1 strain, at 50.0 µM, hits give high values. In short, it runs like this:
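Read-out: growth inhibition vs vehicle controls. Cells: mutant yeast strain deficient in DNA damage repair.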

Experiment [4] is described as follows: NCI Yeast Anticancer Drug Screen. Data for the cln2 rad14 strain (AID 165).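 Note: 0% = growth equal to vehicle treated cultures.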 The note with it: S. cerevisiae cln2 rad14 strain, at 50.0 µM, hits give high values. In short, it runs like this:
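Test compounds were added to cln2 rad14 yeast cultures; inhibition of growth was then determined by comparison with vehicle treatment.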

Experiment [5] is described as follows: NCI Yeast Anticancer Drug Screen. Data for the bub3 strain (AID 167). The note with it: S. cerevisiae bub3 mutant strain, at 50.0 µM, hits give high values. The method, boiled down: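 Whole-cell yeast assay. The mutant strain was incubated with compounds, and growth inhibition was determined by comparison with vehicle-treated cells.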
Experiment [6] in a line: NCI Yeast Anticancer Drug Screen. Data for the mlh1 rad18 strain (AID 175). The note with it: S. cerevisiae mlh1 rad18 strain growth inhibition; at 50.0 µM; hits give high values. The method, boiled down: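 Inhibition values reflect reduced growth of mutant yeast versus vehicle-treated controls following compound exposure; the mutations affect DNA damage repair.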

Compounds without any hit were thinned out: in the full panel of roughly 79,000, 15% have a hit. Unmarked numbers belong to inactive results. Calls of active or inactive are those of the source. Cut-off read from the data, not from the text of the source: active = growth inhibition above about 70%; inactive = the rest.

Turning to `O=C(Cc1ccccc1C(=O)O)c1ccccc1`, the growth inhibition is -16.6% in experiment [1]; -18.6% in experiment [2]; -23.6% in experiment [3]; -24.4% in experiment [4]; -25.1% in experiment [5]; -13.3% in experiment [6].
Regarding `CCOC(=O)N1Cc2cc3ccccc3nc2C1CC(=O)O` (stereo unspecified), the growth inhibition is -14.8% in experiment [1]; 11.9% in experiment [2]; -3.6% in experiment [3]; -28.1% in experiment [4]; -1.65% in experiment [5]; -24.8% in experiment [6].
As to `COC(=O)CC12CCCC(C)(CC(=O)N1)C2` (stereo unspecified), the growth inhibition in experiment [1] is 16.4%; in experiment [2], 1.25%; in experiment [3], 12.5%; in experiment [4], 15.8%; in experiment [5], -4%; in experiment [6] it was -0.5%.
Consider `CCOc1ccc(N=C(NC(=O)c2ccccc2)SC)cc1`, for which the growth inhibition was -5.9% in experiment [1]; -0.7% in experiment [2]; -0.15% in experiment [3]; 23.3% in experiment [4]; 10.1% in experiment [5]; 0.65% in experiment [6].
Consider `O=S(=O)(NC1CCC(CC2CCCCC2)CC1)c1ccccc1` (stereo unspecified), for which the growth inhibition in experiment [1] is 81% (active); in experiment [2], 42%; in experiment [3] it was 47.5%; in experiment [4] it was 40%; in experiment [5] it was 88.4% (active); in experiment [6], 82.5% (active).
For the compound `C/C(=N\NC(N)=O)c1sc(-c2nc(C)c(/C(C)=N/NC(N)=O)s2)nc1C`, the growth inhibition in experiment [1] is 32.8%; in experiment [2] it was 22.8%; in experiment [3], 20.9%; in experiment [4], 43.3%; in experiment [5], -16.1%; in experiment [6] it was 27.5%.
Turning to `CN=c1ncc2nc(-c3ccccc3)c(-c3ccccc3)n(C)c-2n1`, the growth inhibition was -8.2% in experiment [1]; -5.9% in experiment [2]; -7.45% in experiment [3]; -42% in experiment [4]; -3.85% in experiment [5]; -24.4% in experiment [6].
For `COc1ccc(N2C(=O)C(=O)C3(CCCCC3)C2=O)c2ccccc12`, the growth inhibition was -6.15% in experiment [1]; -25.7% in experiment [2]; -16% in experiment [3]; 10.8% in experiment [4]; 1.05% in experiment [5]; 0.3% in experiment [6].
With `CC(O)C1C(C(=O)O)C2C(C)OC(=O)C12` (stereo unspecified), the growth inhibition is -0.6% in experiment [1]; -3.4% in experiment [2]; -0.8% in experiment [3]; 52.5% in experiment [4]; 2.45% in experiment [5]; 15.5% in experiment [6].
Regarding `CCc1ccccc1OCC(O)CO` (stereo unspecified), the growth inhibition in experiment [1] was -21.9%; in experiment [2] it was -2.45%; in experiment [3], -6.2%; in experiment [4], -11.5%; in experiment [5] it was -8.85%; in experiment [6], 27.8%.
On to `CCCC(O)C(CC)[N+](=O)[O-]` (stereo unspecified), for which the growth inhibition in experiment [1] is 13.6%; in experiment [2], 0.95%; in experiment [3], 5%; in experiment [4], 3.65%; in experiment [5], 0.1%; in experiment [6] it was 5.75%.
On to `NC1c2c(Br)sc(N3CCCC3)c2C(=O)C1O` (stereo unspecified), for which the growth inhibition in experiment [1] was 8.05%; in experiment [2] it was -3.5%; in experiment [3], -5.25%; in experiment [4] it was -5.35%; in experiment [5], -16.4%; in experiment [6], -30.3%.
Turning to `COC(=O)c1cccc(C(=O)CC(=O)c2ccccc2)c1`, the growth inhibition in experiment [1] was 18.6%; in experiment [2] it was 12.7%; in experiment [3], 8.1%; in experiment [4], 12.3%; in experiment [5] it was 11.2%; in experiment [6], 11.6%.
For `O=C(Nc1ccccc1C(=O)N/N=C/c1ccccc1Cl)c1ccccc1Cl`, the growth inhibition in experiment [1] was -36.5%; in experiment [2] it was -14.1%; in experiment [3] it was 5.1%; in experiment [4], -25.9%; in experiment [5], 0.25%; in experiment [6], 4.1%.
Take `O=C(/C=C\c1ccccc1)Nc1c(Cl)cc(Cl)cc1Cl`: the growth inhibition in experiment [1] is 0.65%; in experiment [2] it was 10.5%; in experiment [3], 9.05%; in experiment [4], -8.75%; in experiment [5], 39.5%; in experiment [6], 23.3%.
In the case of `CN(/N=C1\C(=O)Nc2ccccc21)c1ccccc1`, the growth inhibition in experiment [1] was 4.65%; in experiment [2] it was -3.15%; in experiment [3] it was 13.6%; in experiment [4], -37.9%; in experiment [5], 3.85%; in experiment [6], 17.6%.
Consider `COc1cccc(CC2C(=O)N=C(NC(C)=O)N2C)c1OC(C)=O` (stereo unspecified), for which the growth inhibition in experiment [1] is -35%; in experiment [2], -7.4%; in experiment [3], -23.6%; in experiment [4], -11.7%; in experiment [5] it was -5.65%; in experiment [6], -31.2%.
On to `CC(=O)COc1cccc2ccccc12`, for which the growth inhibition in experiment [1] was -1.15%; in experiment [2], -3.1%; in experiment [3], -2.05%; in experiment [4], -36.4%; in experiment [5], -23.8%; in experiment [6] it was -2.35%.
Consider `CNC(=O)Nc1ccc(C(=O)OCC(C)C)cc1`, for which the growth inhibition in experiment [1] is 6.4%; in experiment [2], 8.7%; in experiment [3], 12.9%; in experiment [4], -34.1%; in experiment [5], -22.1%; in experiment [6] it was 7.45%.
On to `NS(=O)(=O)c1ccc(NC2(C(=O)O)CCCC2)cc1`, for which the growth inhibition is -18.4% in experiment [1]; -9.3% in experiment [2]; -0.9% in experiment [3]; -9.4% in experiment [4]; -38.5% in experiment [5]; -21.5% in experiment [6].
`CCOCCOCCOC(=O)CC(C)=O`: the growth inhibition is 3.45% in experiment [1]; 24.9% in experiment [2]; 5.5% in experiment [3]; -22.3% in experiment [4]; -11.8% in experiment [5]; -11.5% in experiment [6].
